Source: PubChem BioAssay (NCI)
About 79,000 compounds went through this panel and 15% of them were active in at least one assay; those are over-represented in the sample as a whole. Unmarked numbers belong to inactive results. Calls of active or inactive are those of the source. Cut-off read from the data, not from the text of the source: active = growth inhibition above about 70%; inactive = the rest.

Assays:
[1] = NCI Yeast Anticancer Drug Screen. Data for the rad50 strain (AID 155);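 note: 0% = growth of vehicle-only cultures of the same strain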; conditions: S. cerevisiae rad50 strain growth inhibition, hits give high values
In short: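 Genetically altered yeast (DNA repair pathway); compound treatment; growth inhibition vs vehicle ctrl.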

[2] = NCI Yeast Anticancer Drug Screen. Data for the mec2-1 strain (AID 157); conditions: S. cerevisiae mec2-1 strain, hits give high values
In short: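 Vehicle-treated cultures served as reference for growth inhibition of compound-exposed mec2-1 yeast.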

[3] = NCI Yeast Anticancer Drug Screen. Data for the sgs1 mgt1 strain (AID 161);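 note: 0% = growth of cultures given vehicle only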; conditions: S. cerevisiae sgs1 mgt1 strain, hits give high values
In short: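 Test agents were incubated with a DNA-repair-mutant yeast strain. Growth was then read and compared against vehicle-treated controls.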

[4] = NCI Yeast Anticancer Drug Screen. Data for the cln2 rad14 strain (AID 165);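 note: 0% = growth equal to vehicle treated cultures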; conditions: S. cerevisiae cln2 rad14 strain, hits give high values
In short: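 Each compound was tested on cln2 rad14 yeast. Inhibition of growth was calculated against vehicle-exposed controls.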

[5] = NCI Yeast Anticancer Drug Screen. Data for the bub3 strain (AID 167); conditions: S. cerevisiae bub3 mutant strain, hits give high values
In short: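 Yeast carrying a defined mutation is treated with each compound, and growth is compared with that of vehicle-exposed cells to give inhibition.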

[6] = NCI Yeast Anticancer Drug Screen. Data for the mlh1 rad18 strain (AID 175); conditions: S. cerevisiae mlh1 rad18 strain growth inhibition, hits give high values
In short: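 Vehicle-treated cultures served as the reference for growth inhibition in a yeast strain carrying DNA damage repair alterations exposed to each compound.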

[7] = at 5.0 µM (retest, dose inferred, filed as 0.5)
[8] = at 50.0 µM (retest, dose inferred, filed as 5.0)

| Compound | growth inhibition [1, 7] [%] | growth inhibition [1, 8] | growth inhibition ([1]; at 50.0 µM) | growth inhibition [2, 7] [%] | growth inhibition [2, 8] | growth inhibition ([2]; at 50.0 µM) | growth inhibition [3, 7] [%] | growth inhibition [3, 8] | growth inhibition ([3]; at 50.0 µM) | growth inhibition [4, 7] [%] | growth inhibition [4, 8] | growth inhibition ([4]; at 50.0 µM) | growth inhibition [5, 7] [%] | growth inhibition [5, 8] | growth inhibition ([5]; at 50.0 µM) | growth inhibition [6, 7] [%] | growth inhibition [6, 8] | growth inhibition ([6]; at 50.0 µM) |
| --- | --- | --- | --- | --- | --- | --- | --- | --- | --- | --- | --- | --- | --- | --- | --- | --- | --- | --- |
| CCCCCNC(=O)C1C(=O)N(CCCCC)C(=O)/C1=N\N (configuration not stated) | -1 | -1% | -5% | -3 | 2% | 29.8% | 2 | 3% | 1.7% | 1 | -3% | 79.7% (active) | 5 | -3% | 30.8% | -1 | -4% | -13.5% |
| Cc1c(C)c(C[P+](CCP(c2ccccc2)c2ccccc2)(c2ccccc2)c2ccccc2)c(C)c(C)c1C[P+](CCP(c1ccccc1)c1ccccc1)(c1ccccc1)c1ccccc1 | 18 | 36% | 29.8% | 11 | 13% | 16.5% | 7 | 41% | 59.5% | -14 | 2% | -1.3% | 14 | 21% | -5.8% | 13 | 33% | 35.2% |
| COc1cccc(/C=N/NC(=O)c2c(-c3ccccc3)noc2C)c1O | 47 | 70% (active) | 85% (active) | 26 | 86% (active) | 84.1% (active) | 45 | 82% (active) | 89.2% (active) | 25 | 51% | 83.3% (active) | 42 | 85% (active) | 85.5% (active) | 58 | 87% (active) | 81.8% (active) |
| CC(=O)Oc1ccc(C23CC4CC(CC(C4)C2)C3)cc1 | -2 | 98% (active) | 98.8% (active) | -2 | 99% (active) | 98.5% (active) | 16 | 99% (active) | 98.6% (active) | -36 | 99% (active) | 96.6% (active) | 25 | 108% (active) | 98.8% (active) | 10 | 99% (active) | 98.3% (active) |
| CCCCCOC(=S)SSSC(=S)OCCCCC | -38 | 96% (active) | 8.65% | 44 | 99% (active) | 4.7% | 6 | 97% (active) | 22.1% | -13 | 66% | -0.1% | 0 | 98% (active) | 28.2% | 16 | 97% (active) | 21.9% |
| Fc1ccc(NC(=S)SCc2ccccc2)cc1 | 4 | 16% | 68.3% | -2 | 18% | 53.6% | 2 | 19% | 76.8% (active) | -7 | 1% | 28.9% | -4 | 34% | 45.5% | 0 | 15% | 78.2% (active) |
| COc1ccccc1NC(=O)CC(=O)N1N=C(C)C(N=Nc2ccc(I)cc2)C1=O (configuration not stated) | 5 | 36% | 93% (active) | 6 | 30% | 11.1% | 6 | 28% | 83.1% (active) | 2 | 20% | -39.5% | 5 | 41% | 33% | 2 | 41% | 85.6% (active) |
| CN(C)CCCNc1c2ccccc2nc2ccc(F)cc12 | 0 | 24% | 27.2% | -8 | 26% | 24.4% | 6 | 24% | 15.2% | 8 | 21% | 81.8% (active) | 0 | 6% | 42.5% | 14 | 27% | 36.8% |
| O=C(/C=C/c1ccccc1)c1ccc(NCc2nc3ccccc3[nH]2)cc1 | -28 | 74% (active) | 70.7% (active) | -62 | 61% | 77% (active) | -23 | 82% (active) | 84% (active) | -20 | 80% (active) | 84.8% (active) | -8 | 85% (active) | 76.7% (active) | -35 | 80% (active) | 68.8% |
